# According to PMC7819943, “Rice protein-binding microarrays: a tool to detect cis-acting elements near promoter regions in rice”:
# Whole data set: some 39,000 sequences, median “fluorescence intensity (a.u.)” near 4,300, cut for the highest 2% near 39,000. The sample as a whole holds a higher share of the highest values than the screen did.
# Biological target: T1, OsSMF1 (Oryza sativa, UniProt Q6ZLB0 1-436)
# T1 sequence: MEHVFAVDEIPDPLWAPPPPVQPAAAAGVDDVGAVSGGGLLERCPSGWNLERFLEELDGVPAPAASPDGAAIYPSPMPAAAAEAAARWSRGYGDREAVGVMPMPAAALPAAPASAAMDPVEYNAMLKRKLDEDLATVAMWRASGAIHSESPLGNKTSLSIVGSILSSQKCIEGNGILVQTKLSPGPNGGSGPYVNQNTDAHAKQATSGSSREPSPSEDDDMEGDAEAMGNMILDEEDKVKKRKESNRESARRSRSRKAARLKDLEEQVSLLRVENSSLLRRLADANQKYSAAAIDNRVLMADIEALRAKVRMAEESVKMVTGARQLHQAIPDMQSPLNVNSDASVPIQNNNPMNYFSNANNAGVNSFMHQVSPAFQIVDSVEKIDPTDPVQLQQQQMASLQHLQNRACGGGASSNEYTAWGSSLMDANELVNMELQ
# Assay: protein-binding microarray (RPBM); PBS, 2% BSA, 51.3 ng/ul salmon testes DNA, 50 uM zinc acetate, 200 nM TF, 25 C, 1 h; high values mean tight binding
# Details: protein: recombinant; tags: N-terminal polyhistidine and DsRed monomer fusion (pET32a); chain copies: 2; label: CyDye5-dUTP incorporated in the synthesized complementary strand; 3' TTTTT single-stranded linker to array surface; dsDNA, one strand shown
# Procedure, shortened: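 A custom Agilent array was converted to double-stranded form by primer extension with Cy5-dUTP and blocked with 2% BSA. Protein at 200 nM in PBS with 2% BSA, salmon testes DNA and 50 µM zinc acetate was applied for 1 h at 25 °C, followed by washing. The proteins were polyhistidine–DsRed N-terminal fusions of transcription factors, expressed in E. coli BL21-CodonPlus and Ni–NTA-purified. The binding signal is per-feature fluorescence intensity (arbitrary units) from an Axon 4000B scanner.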
row,Sequence,binding signal
1,ATTTTGACTGATGTGACGTTTGCGTGGCTGGTTTGATTAGCGGAGTCACCTAGTGCAG,4770 fluorescence intensity (a.u.)
2,TGAGCCCATTCTATCTTGTACCAATTTGTGGGATATGGCCCGGAGTCACCTAGTGCAG,41000 fluorescence intensity (a.u.)
3,TGAACCCCACATGTCAGCTTTACTACTCCCTTCTTCCCTACGGAGTCACCTAGTGCAG,4350 fluorescence intensity (a.u.)
4,TCCAATCCTGCGTGGAGTAATTTATTTCAAGCGCAACAGGCGGAGTCACCTAGTGCAG,3630 fluorescence intensity (a.u.)
5,GCGCCGCGGTGGAGGCGAGTGGGCGACACGTGGGAAGTGGCGGAGTCACCTAGTGCAG,6610 fluorescence intensity (a.u.)
6,CGGGCACTCTCGTCTCCGACGTGAAGGCCCGAGATCACTGCGGAGTCACCTAGTGCAG,60900 fluorescence intensity (a.u.)
7,TCTCTCTCACTCTTCTCTTGCAGGCCTGCGTGGCATACTACGGAGTCACCTAGTGCAG,7430 fluorescence intensity (a.u.)
8,AAGCGATGGAAGCAGCAGACGTGTCGCACGGGAATTTGAGCGGAGTCACCTAGTGCAG,5240 fluorescence intensity (a.u.)
9,TAAACTCTTTCTGTGAGTCAGCACAATAGCCCATCGTGCCCGGAGTCACCTAGTGCAG,18700 fluorescence intensity (a.u.)
10,GTTCCACATTTCAGCATTAATGAATTGGCATACGTGATGACGGAGTCACCTAGTGCAG,3360 fluorescence intensity (a.u.)
11,TCTTGCCTTCTTGCCCTCCACACTGTCCACGTCTCTCCAACGGAGTCACCTAGTGCAG,4650 fluorescence intensity (a.u.)
12,CGTGCTCACGAAACCCGATCGATCGGTGATCTGCACCGTCCGGAGTCACCTAGTGCAG,45200 fluorescence intensity (a.u.)
13,ATTTAATGTTGTCCTAGCTAGATCCATCCAAGGCTCCAAACGGAGTCACCTAGTGCAG,3590 fluorescence intensity (a.u.)
14,GCTCCCTCAGCCGTGGCACGTGTTCACAAGCCGTGACCAGCGGAGTCACCTAGTGCAG,4570 fluorescence intensity (a.u.)
15,GACATTTACATGTACTGATTGCTGATTGCCATTGATTCATCGGAGTCACCTAGTGCAG,22800 fluorescence intensity (a.u.)
16,CCGAGTGACGATGCAGCTGAGTCGGAGCGCAGCACGACTTCGGAGTCACCTAGTGCAG,4290 fluorescence intensity (a.u.)
17,GGTGTGAGTGTGATGTTGCTCGTGTAATGATGCGTGTGCGCGGAGTCACCTAGTGCAG,5000 fluorescence intensity (a.u.)
18,CGGGAGAGAGGATCGGGAGAGATAGGGTTAGGGTTAGGGTCGGAGTCACCTAGTGCAG,3320 fluorescence intensity (a.u.)
19,TAAATGTTCGTGTGGCATGCCACATCAGCACCACGTAGGACGGAGTCACCTAGTGCAG,21400 fluorescence intensity (a.u.)
20,AGCACACATACTAGTACTATATGACAAGTCCACGGAGAGCCGGAGTCACCTAGTGCAG,3760 fluorescence intensity (a.u.)
21,ACCAATCGCATGACGATATTCCCGCTCCCACAATCGCGTTCGGAGTCACCTAGTGCAG,3550 fluorescence intensity (a.u.)

row,Sequence,binding signal
1,TTGCTTGCGAGCAAAGGTGGAGTTCATGCCCTCATCATATCGGAGTCACCTAGTGCAG,3710 fluorescence intensity (a.u.)
2,CCAATATATAATTGCCACGTCATCGCCGCGTCAATGCCACCGGAGTCACCTAGTGCAG,28100 fluorescence intensity (a.u.)
3,CGATTTACTTCAAATTTTAGAGGATCAGATCCGACGAAATCGGAGTCACCTAGTGCAG,42900 fluorescence intensity (a.u.)
4,TTTATATAATAGTTACTTACTATACTATTAATACTTGATTCGGAGTCACCTAGTGCAG,16600 fluorescence intensity (a.u.)
5,GAAGAGGGGAGGGAGCTCCAAAAGGGCGAGAAAGTAAGCGCGGAGTCACCTAGTGCAG,39400 fluorescence intensity (a.u.)
6,CAGCCATCCATCCCACCCACACGTCACCACCCGCGCATCCCGGAGTCACCTAGTGCAG,20500 fluorescence intensity (a.u.)
7,ACTCGTGGAGCCGGTGATGACGTGCCCAAGCTAGAGACAGCGGAGTCACCTAGTGCAG,7230 fluorescence intensity (a.u.)
8,GCCACACCTCCCATTCCTTAGCCAAACACTCGCACTACTCCGGAGTCACCTAGTGCAG,3200 fluorescence intensity (a.u.)
9,TTCGAGCAACTCTACCTGGATCCAGACCAACCCCAGTAGACGGAGTCACCTAGTGCAG,50400 fluorescence intensity (a.u.)
10,CAAGAGAAAATAGCCAAAATAATAGCAGTAAGAACACAATCGGAGTCACCTAGTGCAG,15400 fluorescence intensity (a.u.)
11,GCGGAGCCGACGCGGCGGCGATGCTCGGCCGCGTGGCGGTCGGAGTCACCTAGTGCAG,3840 fluorescence intensity (a.u.)
12,GCAGACGGCGCGGTCGACCCACCGTCTGCCACGTCAGCTTCGGAGTCACCTAGTGCAG,37200 fluorescence intensity (a.u.)
13,GCATGCGGGATAGGAGCTTGACTAGCATGACGAGGCAGAACGGAGTCACCTAGTGCAG,5890 fluorescence intensity (a.u.)
14,TTAGTGTCTGCATTGGATATGAGTCACGGGTTCTTGGTTACGGAGTCACCTAGTGCAG,12600 fluorescence intensity (a.u.)
15,AAGTCGTTCACTCGGCAACGTGTCATCCGGATAGACGTTGCGGAGTCACCTAGTGCAG,6700 fluorescence intensity (a.u.)
16,TCTTTAGTCCCGGTTCCTATTTAAACCGGGATTATTGTGGCGGAGTCACCTAGTGCAG,47900 fluorescence intensity (a.u.)
17,AACTATAGATCCAAGTGAGGAAGCTATATTCCCAAATTTTCGGAGTCACCTAGTGCAG,46000 fluorescence intensity (a.u.)
18,CGGGAGAGAAGCCCACGTCACTCCCATAAATGGATGTGGACGGAGTCACCTAGTGCAG,9320 fluorescence intensity (a.u.)
19,GCGGAGGTCGACCTTGGCGAGGTCGTCCACGTCCGGGTGCCGGAGTCACCTAGTGCAG,3340 fluorescence intensity (a.u.)
20,CATACATGGAAAAGACAAATCGCCTGGTGCATGAGGCGCTCGGAGTCACCTAGTGCAG,40600 fluorescence intensity (a.u.)
21,TTTAATGATCTTATAAATTGTAATGCTGATAGGTGGTTATCGGAGTCACCTAGTGCAG,3590 fluorescence intensity (a.u.)
